Measured values as given in PubChem BioAssay (NCI).
About 83,000 compounds went through this panel and 20% of them were active in at least one assay; those are over-represented in the sample as a whole.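 The test compound was applied at a single concentration to cells in 96-well plates for 48 hours, and percent growth was recorded.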 Active and inactive are the calls of the source. How the source made its calls: active means growth percent below 10; inactive means the rest.

Columns and labels:
Experiment in all cases: NCI-60 one-dose screen, 48 h (100 = growth as untreated, 0 = no growth, -100 = all killed)
Settings in all cases: 10 µM
HCT-15 colon = tested on: HCT-15 colon
HT29 colon = tested on: HT29 colon
SNB-75 CNS = tested on: SNB-75 CNS
SNB-19 CNS = tested on: SNB-19 CNS
U251 CNS = tested on: U251 CNS
PC-3 prostate = tested on: PC-3 prostate
SK-MEL-5 melanoma = tested on: SK-MEL-5 melanoma
UACC-62 melanoma = tested on: UACC-62 melanoma
SK-MEL-28 melanoma = tested on: SK-MEL-28 melanoma
EKVX NSCLC = tested on: EKVX NSCLC
SN12C renal = tested on: SN12C renal
UO-31 renal = tested on: UO-31 renal
TK-10 renal = tested on: TK-10 renal
ACHN renal = tested on: ACHN renal
CAKI-1 renal = tested on: CAKI-1 renal
A498 renal = tested on: A498 renal
CCRF-CEM leukemia = tested on: CCRF-CEM leukemia
MOLT-4 leukemia = tested on: MOLT-4 leukemia
SK-MEL-2 melanoma = tested on: SK-MEL-2 melanoma
LOX IMVI melanoma = tested on: LOX IMVI melanoma

Measured: growth

COc1ccccc1[C@H]1C(C(=O)c2ccc(Cl)cc2)C2(N[C@@H]1c1ccccc1)C(=O)Nc1ccc(Cl)cc12 (some centres undefined)
active: HCT-15 colon 7.83% | HT29 colon -3.95% | SK-MEL-5 melanoma -75.4% | UACC-62 melanoma -27.3% | EKVX NSCLC 8.9% | SN12C renal -66.3% | UO-31 renal 6.99% | ACHN renal 3.8% | CAKI-1 renal 8.2% | CCRF-CEM leukemia 5.19% | MOLT-4 leukemia -21.1%
inactive: SNB-75 CNS 40.9% | SNB-19 CNS 21.2% | U251 CNS 17% | PC-3 prostate 13.3% | SK-MEL-28 melanoma 35.1% | TK-10 renal 31.4% | A498 renal 13.1%

CC(=O)OC[C@@]1(C)C2CC[C@]3(C)C(CC=C4C5CC(C)(C)CC[C@]5(C(=O)Nc5ccccc5)CC[C@]43C)[C@@]2(C)C[C@@H](OC(C)=O)[C@@H]1OC(C)=O (some centres undefined)
active: SK-MEL-5 melanoma 2.74%
inactive: HCT-15 colon 25.1% | HT29 colon 28.5% | SNB-75 CNS 58.4% | SNB-19 CNS 39.9% | U251 CNS 39.9% | PC-3 prostate 27.7% | UACC-62 melanoma 31% | SK-MEL-28 melanoma 59.2% | SK-MEL-2 melanoma 35.4% | EKVX NSCLC 26.8% | UO-31 renal 33.1% | TK-10 renal 53.1% | ACHN renal 34.4% | CAKI-1 renal 37.2% | A498 renal 64.6% | CCRF-CEM leukemia 29.7% | MOLT-4 leukemia 24.4%

COc1ccc(NC(=O)CSc2nnc(-c3ccc4nc(-c5ccc(Cl)cc5)[nH]c4c3)o2)cc1
active: U251 CNS -15.3% | UACC-62 melanoma 7.61%
inactive: HCT-15 colon 29.9% | HT29 colon 34.6% | SNB-75 CNS 112% | SNB-19 CNS 33.7% | PC-3 prostate 51.9% | SK-MEL-5 melanoma 16.1% | SK-MEL-28 melanoma 10.1% | SK-MEL-2 melanoma 107% | EKVX NSCLC 98.8% | SN12C renal 29.1% | UO-31 renal 63.9% | TK-10 renal 121% | ACHN renal 63.8% | CAKI-1 renal 83.6% | A498 renal 132% | CCRF-CEM leukemia 67.5% | MOLT-4 leukemia 30.4%

COc1ccc(C(=O)Nc2ccc(-c3ccc4c(c3)NC(=O)/C4=C\c3ccc[nH]3)cc2)cc1
inactive: HCT-15 colon 15.2% | HT29 colon 15.6% | SNB-19 CNS 60.8% | U251 CNS 32.8% | PC-3 prostate 27.5% | SK-MEL-5 melanoma 49.1% | UACC-62 melanoma 78.1% | SK-MEL-28 melanoma 88.8% | SK-MEL-2 melanoma 99.5% | SN12C renal 64.9% | UO-31 renal 81.3% | TK-10 renal 98.8% | ACHN renal 60.7% | CAKI-1 renal 72.7% | A498 renal 118% | CCRF-CEM leukemia 26% | MOLT-4 leukemia 55.6%
active: SNB-75 CNS -11% | EKVX NSCLC 7.85%

CCCCSc1nc(Nc2ccc(/C(C)=N/NC(N)=S)cc2)c(C#N)c(-c2ccc(OC)cc2)n1
inactive: HCT-15 colon 75.9% | HT29 colon 86.7% | SNB-75 CNS 37.7% | SNB-19 CNS 63.8% | U251 CNS 22.8% | PC-3 prostate 85.2% | SK-MEL-5 melanoma 46.2% | UACC-62 melanoma 44.7% | SK-MEL-28 melanoma 90.5% | SK-MEL-2 melanoma 104% | EKVX NSCLC 79.4% | ACHN renal 55.2% | CAKI-1 renal 51.6% | A498 renal 32.2% | CCRF-CEM leukemia 86.2% | MOLT-4 leukemia 67.7%
active: SN12C renal 7.27% | UO-31 renal -19.7% | TK-10 renal -0.624%

COc1cc2c(cc1OC)/C(=C\c1sc(Nc3ccc(O)cc3)nc1O)C(C(=O)O)=N2
inactive: HCT-15 colon 24.1% | HT29 colon 10% | SNB-19 CNS 24.3% | U251 CNS 18.6% | PC-3 prostate 19.1% | SK-MEL-5 melanoma 14.4% | UACC-62 melanoma 20% | SK-MEL-28 melanoma 47.6% | SN12C renal 35.4% | UO-31 renal 39.7% | TK-10 renal 77.4% | ACHN renal 37.8% | CAKI-1 renal 26.9% | A498 renal 103% | CCRF-CEM leukemia 19.3% | MOLT-4 leukemia 25.9%
active: SNB-75 CNS -16.4% | SK-MEL-2 melanoma -9.38%

O=C1Nc2ccc(F)cc2/C1=C/c1cccc(OCc2ccccc2)c1
active: HCT-15 colon 0.287% | U251 CNS 6.3% | SK-MEL-5 melanoma -24.7% | SK-MEL-2 melanoma -23.1% | CCRF-CEM leukemia -4.49% | MOLT-4 leukemia 1.81%
inactive: HT29 colon 20.6% | SNB-75 CNS 66.2% | SNB-19 CNS 23.9% | PC-3 prostate 20.4% | UACC-62 melanoma 16.5% | SK-MEL-28 melanoma 36.2% | EKVX NSCLC 18.4% | SN12C renal 20.2% | TK-10 renal 70.9% | ACHN renal 22.4% | CAKI-1 renal 25.9% | A498 renal 80.2%

Nc1nc(Nc2ccc(Cl)cc2)n(Cc2cccc(Br)c2)n1
active: HCT-15 colon -52.7% | SNB-75 CNS -23.9% | SNB-19 CNS -12.3% | U251 CNS -12.4% | PC-3 prostate 0.572% | SK-MEL-5 melanoma -100% | UACC-62 melanoma -82.3% | SK-MEL-28 melanoma -61.1% | SK-MEL-2 melanoma -74.7% | EKVX NSCLC -4.06% | UO-31 renal -7.87% | TK-10 renal -3.35% | ACHN renal 1.49% | CAKI-1 renal 3.07% | A498 renal -49% | CCRF-CEM leukemia 4.65% | MOLT-4 leukemia 8.42%
inactive: HT29 colon 11.4%

Nc1nnc(-c2c[nH]c3ccc(F)cc23)c(-c2c[nH]c3ncccc23)n1
inactive: HCT-15 colon 69.3% | HT29 colon 59.5% | SNB-75 CNS 29.1% | SNB-19 CNS 33.9% | U251 CNS 37.6% | PC-3 prostate 67.5% | SK-MEL-5 melanoma 63.7% | UACC-62 melanoma 51.7% | SK-MEL-28 melanoma 71.3% | SK-MEL-2 melanoma 93.7% | EKVX NSCLC 65.1% | SN12C renal 46.9% | UO-31 renal 37.9% | TK-10 renal 82.9% | ACHN renal 51.6% | CAKI-1 renal 33.9% | A498 renal 104% | CCRF-CEM leukemia 61.6% | MOLT-4 leukemia 48.8%

COc1cccc(C(N)=Nc2ccc(OCCCCCCn3cncn3)cc2)c1
inactive: HCT-15 colon 16.8% | SNB-75 CNS 54.4% | SNB-19 CNS 37.6% | U251 CNS 10.3% | PC-3 prostate 34.4% | UACC-62 melanoma 36.4% | LOX IMVI melanoma 36% | SK-MEL-28 melanoma 51.4% | SK-MEL-2 melanoma 27.3% | EKVX NSCLC 42% | SN12C renal 30.2% | UO-31 renal 45.4% | ACHN renal 45% | CAKI-1 renal 39.1% | A498 renal 113% | CCRF-CEM leukemia 10.4%
active: HT29 colon -27.9%

CCCCCc1ccc(S(=O)(=O)Nc2cc(-c3csc(N(C)C(C)=O)n3)ccc2N2CCN(C)CC2)cc1
active: HCT-15 colon 1.4% | SK-MEL-5 melanoma -6.97% | UACC-62 melanoma -62.2% | LOX IMVI melanoma -71.1% | CCRF-CEM leukemia -27.5%
inactive: HT29 colon 15.2% | SNB-75 CNS 40% | SNB-19 CNS 41% | PC-3 prostate 37% | SK-MEL-28 melanoma 11.8% | SK-MEL-2 melanoma 24.2% | EKVX NSCLC 65.4% | SN12C renal 14.1% | UO-31 renal 33.1% | TK-10 renal 47.3% | ACHN renal 13.7% | CAKI-1 renal 38.9% | A498 renal 104%

COc1ccc(NC(=O)Nc2ccc(OCC(=O)N=Nc3c(O)[nH]c4ccc([N+](=O)[O-])cc34)cc2)cc1
inactive: HCT-15 colon 106% | HT29 colon 95.2% | SNB-75 CNS 72.4% | SNB-19 CNS 40.4% | U251 CNS 25% | PC-3 prostate 81.9% | SK-MEL-5 melanoma 96% | UACC-62 melanoma 104% | SK-MEL-28 melanoma 115% | SK-MEL-2 melanoma 89.4% | EKVX NSCLC 83.7% | SN12C renal 72.5% | UO-31 renal 94.3% | ACHN renal 102% | CAKI-1 renal 92.5% | A498 renal 101% | MOLT-4 leukemia 100%

COc1ccc2[nH]c(=O)c(CSc3nccc(-c4ccc(Cl)cc4)n3)cc2c1
active: SNB-75 CNS -11.5% | EKVX NSCLC 7.4% | UO-31 renal 7.11% | ACHN renal -46.2% | CAKI-1 renal -75.9%
inactive: HCT-15 colon 36.3% | HT29 colon 33.9% | SNB-19 CNS 40.5% | U251 CNS 13% | PC-3 prostate 29.3% | SK-MEL-5 melanoma 44.8% | UACC-62 melanoma 37.9% | SK-MEL-28 melanoma 45.3% | SK-MEL-2 melanoma 42.9% | SN12C renal 34.4% | CCRF-CEM leukemia 32.6% | MOLT-4 leukemia 22%

C=C1CCC2C3(C)COC(c4c(F)cccc4F)OC3CCC2(C)C1CC(O)C1=CCOC1=O (centres undefined)
inactive: HCT-15 colon 18.3% | HT29 colon 23% | SNB-75 CNS 45.1% | SNB-19 CNS 86.2% | U251 CNS 69.1% | PC-3 prostate 41% | SK-MEL-5 melanoma 68.2% | UACC-62 melanoma 79.7% | SK-MEL-28 melanoma 62.3% | SK-MEL-2 melanoma 52.4% | SN12C renal 34.9% | UO-31 renal 50% | TK-10 renal 105% | CAKI-1 renal 72.5% | A498 renal 134% | CCRF-CEM leukemia 17.7% | MOLT-4 leukemia 53.7%
active: ACHN renal 3.02%

COc1cccc(COc2ccc(/C=C3\Oc4cc(O)ccc4C3=O)cc2)c1
inactive: HCT-15 colon 42.1% | HT29 colon 81.1% | SNB-19 CNS 36.1% | U251 CNS 50.7% | PC-3 prostate 67.8% | SK-MEL-5 melanoma 24.6% | UACC-62 melanoma 82.7% | SK-MEL-28 melanoma 71.1% | SK-MEL-2 melanoma 87% | EKVX NSCLC 70.9% | SN12C renal 66.1% | CCRF-CEM leukemia 74.9% | MOLT-4 leukemia 52.1%
active: SNB-75 CNS -22.5% | UO-31 renal -64.7% | TK-10 renal 2.68% | ACHN renal -32.1% | CAKI-1 renal -23%

COc1cccc(/C=N/NC(=O)c2ccc3nc(-c4ccc(Cl)cc4)[nH]c3c2)c1O
active: HCT-15 colon 4.8% | HT29 colon -79.7% | SNB-75 CNS -81.8% | SNB-19 CNS -98.6% | U251 CNS -90.8% | PC-3 prostate -55.1% | SK-MEL-5 melanoma -98% | UACC-62 melanoma -92% | SK-MEL-28 melanoma -98.3% | SK-MEL-2 melanoma -95.1% | UO-31 renal -2.17% | ACHN renal -34% | CAKI-1 renal -66.1% | A498 renal -69.1% | CCRF-CEM leukemia -40.6% | MOLT-4 leukemia -50.4%

CC(=C(c1ccc(OCCN2CCCCC2)cc1)c1ccc(OCCN2CCCCC2)cc1)c1ccccc1
active: HCT-15 colon -0.0525% | HT29 colon -26.2% | SK-MEL-5 melanoma -90.9% | UACC-62 melanoma -79% | SK-MEL-28 melanoma -93.9% | UO-31 renal 2.17% | CCRF-CEM leukemia -19.2%
inactive: SNB-75 CNS 84.1% | SNB-19 CNS 38.7% | PC-3 prostate 47.5% | SK-MEL-2 melanoma 20.2% | EKVX NSCLC 73.6% | SN12C renal 68.6% | TK-10 renal 70.4% | ACHN renal 12.7% | CAKI-1 renal 33.7% | A498 renal 136%
